According to the supplement of paper PMC10849652:
Of roughly 7,900 targets only a part is listed; those with a hit were picked by preference. About 0.6% of all pairs of compound and target were hits.

What was measured:
Assay in all cases: log2 fold change, soluble protein after heating vs DMSO (PISA); higher = thermal stabilisation; K562 cells, 10 uM, 30 min; active = over 0.2 and 3.5 SD of the protein, either way, in both replicates (recomputed)
ZW10 = ZW10 (UniProt O43264)
Method in brief: (§1)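 Thermal stability values are relative to control samples and come from duplicates. They are expressed as log2 fold changes. For measurement, K562 cells (2×10^6 cells/mL) received 10 μM compound for 30 min, and aliquots were heated for 3 min over 48°C-58°C, pooled, and extracted at 4°C in PBS with 0.5% NP-40. Soluble protein, the supernatant after 21,000xg for 90 min, was quantified by TMTpro 16plex LC-MS/MS with equalised channel sums.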

ZWILCH = ZWILCH (UniProt Q9H900)
Method in brief: as §1

ZYG11B = ZYG11B (UniProt Q9C0D3)
Method in brief: as §1

Measured: log2 fold change

Chain of ZW10 (O43264 whole entry, looked up): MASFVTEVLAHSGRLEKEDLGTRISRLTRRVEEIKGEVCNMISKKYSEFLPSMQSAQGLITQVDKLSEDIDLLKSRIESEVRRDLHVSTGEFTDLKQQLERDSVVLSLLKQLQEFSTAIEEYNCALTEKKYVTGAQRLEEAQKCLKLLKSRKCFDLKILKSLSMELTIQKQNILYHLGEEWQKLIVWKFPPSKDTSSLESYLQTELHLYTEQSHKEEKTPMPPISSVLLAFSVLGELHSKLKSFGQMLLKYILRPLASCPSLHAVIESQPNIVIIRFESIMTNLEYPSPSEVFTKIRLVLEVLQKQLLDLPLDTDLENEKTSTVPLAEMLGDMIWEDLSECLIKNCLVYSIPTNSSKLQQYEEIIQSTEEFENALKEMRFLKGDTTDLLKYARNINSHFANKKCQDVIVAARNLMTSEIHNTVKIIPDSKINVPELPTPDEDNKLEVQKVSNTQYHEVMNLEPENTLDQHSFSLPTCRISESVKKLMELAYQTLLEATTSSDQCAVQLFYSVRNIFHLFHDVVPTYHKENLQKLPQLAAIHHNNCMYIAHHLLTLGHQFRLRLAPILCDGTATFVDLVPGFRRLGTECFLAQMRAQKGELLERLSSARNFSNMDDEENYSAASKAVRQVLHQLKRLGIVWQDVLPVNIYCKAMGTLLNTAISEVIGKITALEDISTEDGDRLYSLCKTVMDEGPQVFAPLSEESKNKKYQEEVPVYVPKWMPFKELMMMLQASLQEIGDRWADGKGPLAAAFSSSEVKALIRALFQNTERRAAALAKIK
Chain of ZWILCH (Q9H900 whole entry, looked up): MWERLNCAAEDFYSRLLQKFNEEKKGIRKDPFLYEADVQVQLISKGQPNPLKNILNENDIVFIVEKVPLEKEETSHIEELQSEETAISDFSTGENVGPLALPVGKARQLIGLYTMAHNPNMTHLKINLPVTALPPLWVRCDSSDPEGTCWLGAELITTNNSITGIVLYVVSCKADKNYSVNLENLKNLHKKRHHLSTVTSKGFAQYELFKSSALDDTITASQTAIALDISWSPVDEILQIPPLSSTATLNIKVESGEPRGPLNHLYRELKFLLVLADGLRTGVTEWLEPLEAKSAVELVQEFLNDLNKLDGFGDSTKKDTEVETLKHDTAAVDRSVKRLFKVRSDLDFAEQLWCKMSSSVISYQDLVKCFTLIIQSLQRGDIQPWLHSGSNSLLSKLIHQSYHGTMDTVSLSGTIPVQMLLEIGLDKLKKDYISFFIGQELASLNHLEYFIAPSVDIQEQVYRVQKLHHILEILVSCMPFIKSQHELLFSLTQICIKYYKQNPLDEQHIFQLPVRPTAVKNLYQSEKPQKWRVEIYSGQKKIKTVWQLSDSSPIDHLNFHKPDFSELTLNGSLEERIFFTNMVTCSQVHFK
Chain of ZYG11B (Q9C0D3 whole entry, looked up): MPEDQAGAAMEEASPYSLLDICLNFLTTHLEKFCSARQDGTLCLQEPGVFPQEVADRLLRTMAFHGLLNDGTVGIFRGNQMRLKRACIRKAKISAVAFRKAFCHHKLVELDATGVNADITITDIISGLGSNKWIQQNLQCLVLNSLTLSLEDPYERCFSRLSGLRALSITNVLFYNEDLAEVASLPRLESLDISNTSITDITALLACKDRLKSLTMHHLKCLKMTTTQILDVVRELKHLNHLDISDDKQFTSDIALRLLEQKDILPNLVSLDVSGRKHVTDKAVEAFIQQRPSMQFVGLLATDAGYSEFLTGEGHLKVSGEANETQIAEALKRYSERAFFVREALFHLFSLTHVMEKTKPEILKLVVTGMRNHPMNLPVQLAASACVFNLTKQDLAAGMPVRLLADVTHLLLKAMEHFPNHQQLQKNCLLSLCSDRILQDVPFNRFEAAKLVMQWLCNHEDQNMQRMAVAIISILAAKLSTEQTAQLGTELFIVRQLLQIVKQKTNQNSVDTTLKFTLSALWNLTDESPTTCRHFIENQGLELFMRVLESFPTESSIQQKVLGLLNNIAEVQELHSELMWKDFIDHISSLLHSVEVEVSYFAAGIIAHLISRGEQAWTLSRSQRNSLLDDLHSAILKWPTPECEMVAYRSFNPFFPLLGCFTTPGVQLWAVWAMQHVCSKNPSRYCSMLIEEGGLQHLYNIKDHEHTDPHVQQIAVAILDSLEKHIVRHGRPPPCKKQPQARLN

CCN(CC)Cc1ccc2cc(COC(=O)Nc3ccc(C(=O)NO)cc3)ccc2c1 [givinostat]
inactive: ZW10 0.096 | ZWILCH 0.046 | ZYG11B -0.009

CC(C)C[C@@H](C=O)NC(=O)[C@H](CC(C)C)NC(=O)[C@H](CC(C)C)NC(=O)OCc1ccccc1
inactive: ZW10 0.007 | ZWILCH 0.079 | ZYG11B 0.042

Cc1cc(Nc2cc(CN3CCOCC3)c3nc(C)c(Cc4ccc(Cl)cc4F)n3n2)n[nH]1 [gandotinib]
inactive: ZW10 -0.108 | ZWILCH -0.12 | ZYG11B 0.093

c1cc(OCCN2CCCCC2)cc(-c2n[nH]c3ccc(-c4nnc[nH]4)cc23)c1
inactive: ZW10 -0.016 | ZWILCH -0.048 | ZYG11B 0.002

O=C1NC(=O)C(c2cnc3ccccn23)=C1c1cn2c3c(cc(F)cc13)CN(C(=O)N1CCCCC1)CC2
inactive: ZW10 0.054 | ZWILCH 0.051 | ZYG11B 0.019

Cc1ccc(C(=O)N(CCCN)[C@@H](c2nc3cc(Cl)ccc3c(=O)n2Cc2ccccc2)C(C)C)cc1 [ispinesib]
inactive: ZW10 -0.179 | ZWILCH -0.045 | ZYG11B 0.041

Cn1c2cc(S(C)=O)sc2c2cnn(Cc3cccc(N)c3)c(=O)c21 (stereo unspecified)
inactive: ZW10 0.115 | ZWILCH -0.04 | ZYG11B -0.053

CCn1cc(-c2ccnc3[nH]c(-c4cccc(CN(C)C)c4)cc23)c(-c2ccc(NC(=O)N(C)C)cc2)n1
inactive: ZW10 0.022 | ZWILCH 0.01 | ZYG11B -0.085

CCN(CCCOc1ccc2c(Nc3cc(CC(=O)Nc4cccc(F)c4)[nH]n3)ncnc2c1)CCOP(=O)(O)O [barasertib]
inactive: ZW10 0.055 | ZWILCH 0.064 | ZYG11B 0.044

CNc1nc(-c2ccc3c(N)n[nH]c3c2)cc(N2C[C@@H](C(=O)NC3CCCCC3)CC[C@H]2C)n1
inactive: ZW10 0.009 | ZWILCH -0.037 | ZYG11B 0.002

Cc1ccc(NC(=O)c2cccc(N(C)C)c2)cc1NC(=O)c1ccc(O)cc1
inactive: ZW10 -0.043 | ZWILCH 0.238 | ZYG11B -0.018

CC1=C(C(=O)Nc2cc3cn[nH]c3cc2F)C(c2ccc(C(F)(F)F)cc2)CC(=O)N1 (stereo unspecified)
inactive: ZW10 -0.033 | ZWILCH -0.051 | ZYG11B -0.06
